Values joined by “and” are separate entries in the source; they are usually repeats but may differ in a detail not shown here. Identical values can stand only once. The whole screen tested about 5,500 compounds, of which about 2,000 (36%) were called active. Not shown: some 18% with an inconclusive outcome. Rule as the data show it: active = normalized growth mostly below about 0.91 (no sharp cut-off); inconclusive = no clear call, values can overlap the other calls; inactive = mostly above about 0.92. This is one part of the list.
Test: chemical genetic growth profiling, strain panel (AID 1159580);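 also: tested at 20 µM; growth read once vehicle control cultures reached saturation at 30 °C; 1 = growth at the plate median or of vehicle wells; lower values mean less growth of the strain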
Settings: S. cerevisiae deletion strains, growth OD

Measured: normalized growth

CNC[C@H](O)c1cccc(O)c1
inactive: locus YAL013W, strain DEP1, hits give low values 1.01 | locus YAL021C, strain ccr4, hits give low values 0.979 | locus YAL026C, strain drs2, hits give low values 0.997 | locus YAL030W, strain snc1, hits give low values 0.986 | locus YBL061C, strain skt5, hits give low values 0.988 | locus YBR009C, strain hhf1, hits give low values 0.995 | locus YBR021W, strain FUR4, hits give low values 1 | locus YBR023C, strain chs3, hits give low values 0.986 | locus YBR171W, strain sec66, hits give low values 0.98 | locus YBR229C, strain ROT2, hits give low values 1.01 | locus YBR231C, strain swc5, hits give low values 0.967 | locus YBR279W, strain paf1, hits give low values 0.991 | locus YCL011C, strain gbp2, hits give low values 1 | locus YCL016C, strain dcc1, hits give low values 0.983 | locus YCL029C, strain bik1, hits give low values 1.02 | locus YCL069W, strain vba3, hits give low values 0.991 | locus YCR088W, strain abp1, hits give low values 0.986 | locus YDL005C, strain med2, hits give low values 0.968 | locus YDL035C, strain GPR1, hits give low values 1.01 | locus YDL040C, strain nat1, hits give low values 0.984 | locus YDL074C, strain BRE1, hits give low values 1.01 | locus YDL101C, strain DUN1, hits give low values 1.01 | locus YDL134C, strain PPH21, hits give low values 1.01 | locus YDL185W, strain tfp1, hits give low values 1.02 | locus YDL192W, strain arf1, hits give low values 1.02 | locus YDR001C, strain nth1, hits give low values 0.991 | locus YDR069C, strain doa4, hits give low values 0.982 | locus YDR101C, strain arx1, hits give low values 1.02 | locus YDR137W, strain rgp1, hits give low values 0.966 | locus YDR150W, strain NUM1, hits give low values 1.01 | locus YDR159W, strain sac3, hits give low values 0.981 | locus YDR162C, strain NBP2, hits give low values 1.01 | locus YDR195W, strain ref2 0.91 | locus YDR297W, strain sur2, hits give low values 0.981 | locus YDR318W, strain mcm21, hits give low values 1.02 | locus YDR334W, strain swr1, hits give low values 0.982 | locus YDR335W, strain msn5, hits give low values 0.99 | locus YDR388W, hits give low values 1.01 | locus YDR392W, strain spt3, hits give low values 1 | locus YDR502C, strain sam2, hits give low values 1.01 | locus YEL003W, strain gim4, hits give low values 0.989 | locus YEL037C, strain rad23, hits give low values 0.984 | locus YEL061C, strain CIN8 (second series), hits give low values 0.99 | locus YEL061C, strain CIN8, hits give low values 1.01 | locus YER015W, strain faa2, hits give low values 0.969 | locus YER016W, strain bim1, hits give low values 0.981 | locus YER110C, hits give low values 1.02 | locus YER111C, strain swi4, hits give low values 0.988 | locus YER155C, strain BEM2 (second series), hits give low values 0.953 | locus YER155C, strain BEM2, hits give low values 1 | locus YER167W, strain BCK2, hits give low values 1.01 | locus YFR010W, strain ubp6, hits give low values 0.976 | locus YGL078C, strain dbp3, hits give low values 1.01 | locus YGL086W, strain mad1, hits give low values 1 | locus YGL167C, strain pmr1, hits give low values 0.983 | locus YGL173C, strain kem1, hits give low values 0.955 | locus YGL227W, strain vid30, hits give low values 0.971 | locus YGL240W, strain doc1, hits give low values 0.95 | locus YGL248W, strain PDE1, hits give low values 1 | locus YGL253W, strain hxk2, hits give low values 1.01 | locus YGR078C, strain PAC10, hits give low values 0.996 | locus YGR135W, strain pre9, hits give low values 1 | locus YGR229C, strain SMI1, hits give low values 0.992 | locus YGR252W, strain gcn5, hits give low values 0.989 | locus YHR013C, strain ard1, hits give low values 0.982 | locus YHR027C, strain rpn1, hits give low values 0.99 | locus YHR030C, strain SLT2, hits give low values 1 and 1.01 | locus YHR079C, strain IRE1 (second series), hits give low values 1.02 | locus YHR079C, strain IRE1, hits give low values 1.03 | locus YHR094C, strain hxt1, hits give low values 1.02 | locus YHR129C, strain ARP1, hits give low values 1.01 | locus YHR142W, strain chs7, hits give low values 1 | locus YHR200W, strain rpn10, hits give low values 1.02 | locus YIL066C, strain RNR3, hits give low values 1.01 | locus YIL073C, strain SPO22, hits give low values 1.04 | locus YIL125W, strain kgd1, hits give low values 1.01 | locus YIR030C, strain dcg1, hits give low values 1.01 | locus YJL092W, strain hpr5, hits give low values 0.977 | locus YJL095W, strain BCK1 (second series), hits give low values 0.98 | locus YJL095W, strain BCK1, hits give low values 1.01 and 1.02 | locus YJL115W, strain asf1, hits give low values 0.976 | locus YJL129C, strain trk1, hits give low values 0.977 | locus YJL134W, strain LCB3, hits give low values 1 | locus YJL154C, strain vps35, hits give low values 0.987 | locus YJL164C, strain tpk1, hits give low values 0.985 | locus YJL166W, strain qcr8, hits give low values 0.956 | locus YJL168C, strain set2, hits give low values 1.02 | locus YJL187C, strain SWE1 (second series), hits give low values 1.01 | locus YJR043C, strain POL32, hits give low values 0.996 | locus YJR066W, strain TOR1, hits give low values 0.969 | locus YJR075W, strain HOC1, hits give low values 1

Source: PubChem BioAssay AID1159580 (chemical genetic matrix, 2015)
